SMARCA2 activ = increases SMARCA2 function in MMTV reporter cells; MG213 cells, MMTV-luciferase reporter, dexamethasone, overnight; activation, % at 9.1 µM; 1% of 370,000 active; in the data active = activation above about 7.8%
DAX1 inh = inhibitors of DAX1 repression of SF-1 activated StAR promoter; 1.1% of 370,000 active; HEK293T StAR-luciferase reporter, SF-1/DAX-1 repression relief; AID 652010; inhibition, % at 6.8 µM;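 active = inhibition above the mean over all tested compounds plus 3 SD, cut at about 3.6% in these data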;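 also: higher inhibition means more luminescence from relief of DAX-1 repression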
hcDAF-12 act = H. contortus DAF-12 activation, primary screen. HEK293 hcDAF-12 lit1-tk-luc reporter, luminescence; 0% DMSO, 100% Δ7-dafachronic acid. 1.4% of 370,000 active. activation, % at 6.8 µM. AID 652067;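 active = activation above the mean of all tested compounds plus 3 SD, cut at about 5.5% in these data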
hgDAF-12 ag = hgDAF-12 agonism, primary luciferase screen | HEK293 GAL4-hgDAF12 UAS-luciferase reporter, agonist luminescence; normalized to butyrate control | activation, % at 6.8 µM | 1.8% of 370,000 active | AID 687014;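 active = activation above a cutoff set at the mean of all screened compounds plus 3 SD, cut at about 10% in these data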
ssDAF12 agonist = activates DAF-12 receptor from parasite S. stercoralis | HEK293 ssDAF-12/GRIP1 lit1-tk-luc reporter, luminescence; % of 3 µM dafachronic acid response | activation, % at 6.8 µM | 1% of 370,000 active;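 active = activation above the mean over all tested compounds plus 3 SD, cut at about 0.9% in these data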
hgDAF12 conf = confirmation of H. glycines DAF-12 agonists; shares compounds with hgDAF-12 ag; HEK293 GAL4-hgDAF12 luciferase reporter, agonist mode; percent of butyrate response; activation, % at 6.8 µM; 80% of 3,300 active;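 active = mean activation over triplicate wells above the hit cutoff derived from the earlier primary screen, cut at about 11% in these data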
LXRb DAF12 ctr = LXR-beta agonism as DAF-12 counter-screen; shares compounds with hgDAF-12 ag; HEK293 Gal4-LXR luciferase reporter, 24 h; activation, % at 6.8 µM; 3,300 tested, under 10 active; AID 743051;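 active = mean activation of the triplicate above a set limit carried over from the primary screen, none filed active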
Target sequence (P55055 whole entry, looked up, the tested form may be a part): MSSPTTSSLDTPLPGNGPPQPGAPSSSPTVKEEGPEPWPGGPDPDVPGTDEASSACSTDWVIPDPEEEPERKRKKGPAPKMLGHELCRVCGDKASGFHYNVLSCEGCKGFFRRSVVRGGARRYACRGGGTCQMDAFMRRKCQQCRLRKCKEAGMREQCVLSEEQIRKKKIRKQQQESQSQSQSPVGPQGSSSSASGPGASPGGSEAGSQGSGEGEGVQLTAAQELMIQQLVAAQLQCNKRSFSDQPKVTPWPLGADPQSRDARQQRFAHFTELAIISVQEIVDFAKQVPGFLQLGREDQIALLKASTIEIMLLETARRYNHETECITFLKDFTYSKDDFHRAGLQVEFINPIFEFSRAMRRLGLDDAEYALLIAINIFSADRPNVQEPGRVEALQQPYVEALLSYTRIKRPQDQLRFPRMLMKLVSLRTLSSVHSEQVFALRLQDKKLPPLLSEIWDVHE
Hits are given with their value; 0 = inactive; - = no result shown. Rows were chosen to be rich in hits. Some 4.2% of all compounds tested hit in one or more screens of this group.

SMILES | SMARCA2 activ | DAX1 inh | hcDAF-12 act | hgDAF-12 ag | ssDAF12 agonist | hgDAF12 conf | LXRb DAF12 ctr
O=C(Nc1ccccn1)C1COc2ccccc2O1 (stereo unspecified) | 0 | 0 | 0 | 0 | 0 | - | -
CCCCNC(=S)N/N=C/c1cc(C)ccc1C | 0 | 0 | 0 | 0 | 0 | - | -
CCc1ccc(NC2=NCC(c3ccccc3)S2)cc1 (stereo unspecified) | 0 | 0 | 0 | 13.4 | 0 | 11.1 | 0
CCNC(=S)NNC(=O)c1cnccn1 | 0 | 0 | 0 | 0 | 0 | - | -
CC1(C(=O)NS(=O)(=O)c2ccccc2Cl)CCN1C(=O)CCc1cccs1 (stereo unspecified) | 0 | 0 | 0 | 0 | 0 | - | -
COc1cccc(-c2noc(-c3ccc(Br)o3)n2)c1 | 0 | 4.4 | 0 | 16 | 0 | 17 | 0
CN1CCN(c2ccc(NC(=O)c3ccc4c(c3)OCCO4)cc2)CC1 | 0 | 0 | 6.1 | 17 | 0 | 11 | 0
O=C(Nc1cccc(F)c1)O[C@@H]1CC[C@@]23CCCN2C(=O)CCC[C@H]3C1 | - | - | 0 | 0 | 0 | - | -
COc1ccc(CCNC(=O)c2cc(-c3ccco3)on2)cc1OC | 0 | 0 | 0 | 14 | 0 | 11 | 0
Cc1ccc(-c2nc(-c3ccncc3)no2)cc1 | 0 | 0 | 0 | 15 | 0 | 15 | 0
Cc1[nH]c2ccccc2c1/C=N\NC(=O)CNc1ccc2c(c1)OCO2 | 0 | 0 | 0 | 0 | 0 | - | -
COc1ccc(NC(=O)c2ccc(C)cc2)cc1 | 0 | 3.9 | 0 | 14.3 | 0 | 17.8 | 0
CCOc1ccc(N2CC(C(=O)NCCc3ccccc3)CC2=O)cc1 (stereo unspecified) | 0 | 0 | 0 | 0 | 0 | - | -
O=C(O)CC/C(=C\c1ccccc1[N+](=O)[O-])c1nc2ccccc2s1 | 0 | 0 | 0 | 0 | 0 | - | -
Cc1cc(NC(=O)c2cccc(F)c2)ncc1NC(=O)c1ccco1 | 0 | 0 | 0 | 14.7 | 0 | 11.6 | 0
CC(C)(C)c1ccc(-c2noc(-c3ccno3)n2)cc1 | 0 | 0 | 0 | 13 | 0.9 | 15 | 0
COC(=O)C[C@H]1CC[C@@H](NC(=O)Nc2cccc(OC)c2)[C@@H](CO)O1 | 0 | 0 | 0 | 0 | 0 | - | -
COCc1cc(N2CCN(C(=O)OC(C)(C)C)C[C@@H]2C)ccc1N1CCS(=O)(=O)CC1 | 0 | 0 | 0 | 0 | 0 | - | -
Nc1nc(Nc2cccc(F)c2)nc2ccccc12 | 0 | 0 | 6.1 | 14 | 0 | 16 | 0
O=C(Nc1nc2ccccc2[nH]1)c1cccc([N+](=O)[O-])c1 | 0 | 0 | 0 | 16 | 0 | 14 | 0
O=C(Nc1ccc(N2CCCCC2)cc1)c1ccc(F)cc1F | 0 | 3.6 | 5.7 | 13 | 0 | 17 | 0
S=c1[nH]nc(Nc2cccc(Cl)c2)s1 | 0 | 0 | 0 | 0 | 0 | - | -
CCN(CC)CCOC(=O)c1ccc(NC(=O)c2cn(-c3ccccc3)nc2-c2cccs2)cc1 | 0 | 0 | 0 | 15 | 0 | 0 | 0
CCCCSc1ncc(C(=O)OCC)c(N)n1 | 0 | 3.7 | 0 | 15 | 0 | 11 | 0
CN1C(=O)c2cc(NC(=O)Nc3ccccc3)ccc2OC[C@H]2O[C@@H](CC(=O)Nc3cc(F)ccc3F)CC[C@@H]21 | 0 | 0 | 0 | 0 | 0 | - | -
SMILES | SMARCA2 activ | DAX1 inh | hcDAF-12 act | hgDAF-12 ag | ssDAF12 agonist | hgDAF12 conf | LXRb DAF12 ctr
Cc1cc(NC(=O)CSc2nc(N)c(NC(=O)c3ccccc3)c(=O)[nH]2)no1 | 0 | 0 | 0 | 0 | 0 | - | -
Cc1csc(=NC(=O)c2ccccc2)n1C | 0 | 0 | 0 | 0 | 0 | - | -
O=C(N/N=C/c1ccco1)c1cc(-c2ccc3ccccc3c2)n[nH]1 | 0 | 0 | 0 | 15.0 | 0 | 0 | 0
CCn1ccc(C(=O)Nc2ccccc2Cl)n1 | 0 | 4.3 | 0 | 14 | 0 | 15 | 0
CCCCCCCCN1CCS(=O)(=O)N(Cc2ccc(F)cc2)C(C(=O)OC)C1 (stereo unspecified) | 0 | 0 | 0 | 0 | 0 | - | -
COc1cc(Cl)ccc1OCc1cc(C(=O)NCC(C)(C)N2CCOCC2)no1 | 0 | 0 | 0 | 0 | 0 | - | -
Cc1cccc(C(=O)Nc2cccc3cccnc23)c1 | 0 | 0 | 0 | 0 | 0 | - | -
Nc1cccc(Nc2ncnc3ccccc23)c1 | 0 | 0 | 0 | 0 | 0 | - | -
Cc1c(C(=O)Nc2ccccc2F)cnn1-c1ccccc1 | 0 | 0 | 0 | 14 | 0 | 13 | 0
COc1ccc(N=C(C)C2=C(O)CSC2=O)cc1 | 0 | 0 | 0 | 0 | 0 | - | -
CCOC(=O)c1cnc(SCc2ccc(C)cc2)nc1N | 0 | 0 | 0 | 0 | 0 | - | -
COc1ccc(NC(=O)C2(C)Cc3c(-c4cccc(C(F)(F)F)c4)ccnc3O2)cc1OC (stereo unspecified) | 0 | 0 | 0 | 0 | 0 | - | -
CCOC(=O)c1cnc(SCCc2ccccc2)nc1N | 0 | 4.5 | 0 | 16 | 1.4 | 20 | 0
CCOC(=O)[C@]12CCC=C1N(Cc1cccc3ccccc13)C(=O)[C@H](CC(=O)NCc1ccc(C)o1)C2 | 0 | 0 | 0 | 0 | 0 | - | -
CCCNC(=O)c1noc2c1CCc1cc(OC)ccc1-2 | 0 | 3.8 | 0 | 16 | 0 | 13 | 0
COc1cccc(/C=N/n2cnc3ccccc32)c1OC | 0 | 0 | 0 | 14 | 0 | 14 | 0
COc1ccc(C2NN=C(c3ccc(C)cc3)S2)cc1OC (stereo unspecified) | 0 | 0 | 0 | 18 | 0 | 18 | 0
COc1ccc(COc2ccc3ccc(=O)oc3c2)cc1 | 0 | 0 | 0 | 20 | 0 | 14 | 0
CCCCN(C)C(=O)CNc1nnnn1-c1ccccc1 | 0 | 0 | 0 | 0 | 0 | - | -
COC(=O)Cc1nnn2c1[C@H](C)[C@H](c1ccccc1Br)OC[C@@H]2c1ccccc1 | 0 | 0 | 0 | 0 | 0 | - | -
CC(/C=N/NC(=O)c1nn(C)c(C)c1Br)=C\c1ccccc1 | 0 | 0 | 0 | 13.8 | 0 | 0 | 0
COc1cccc(NC(=O)Nc2ccc(C(C)(C)C)cc2)c1 | 0 | 0 | 0 | 18 | 0 | 11 | 0
CNCCCOc1ccc2c(c1)CCC2 | 0 | 0 | 0 | 0 | 0 | - | -
O=[N+]([O-])c1ccc2nc(-c3ccccc3)[nH]c2c1 | 0 | 4.0 | 0 | 20 | 0 | 18 | 0
COC(=O)[C@]12C[C@H](CC(=O)NCC34CC5CC(CC(C5)C3)C4)C(=O)N(CCc3ccc(OC)c(OC)c3)C1=C[C@H](C(C)C)O[C@@H]2C1CC1 | 0 | 0 | 0 | 0 | 0 | - | -
CCOC(=O)N1CCN(C(=O)C[C@H]2C(=O)N(Cc3ccc(OC)cc3)C3=CCCC[C@@]32C(=O)OCC)CC1 | 0 | 0 | 0 | 0 | 0 | - | -
COCCNC(=O)/C(C#N)=C/c1cc(C)n(-c2ccc(C)cc2)c1C | 0 | 0 | 6.1 | 22 | 0 | 15 | 0
Nc1ccc(-c2nc3ncccc3o2)c(Cl)c1 | 0 | 0 | 6.0 | 18 | 0 | 16 | 0
Cc1cc(Nc2cc(C(F)(F)F)cc(C(F)(F)F)c2)cc(=O)n1-c1cc(C(F)(F)F)cc(C(F)(F)F)c1 | 0 | 0 | 0 | 0 | 0 | - | -
